# Measurements as given in PubChem BioAssay (Tox21).
# Results filed as inconclusive are left out. Values without a mark were called inactive. Active and inactive are the calls of the source. The call rests on the fitted dose curve; in most records, active means well fitted cell-killing curve with a large enough effect in the repeat runs; inconclusive means weak or mixed curves; inactive means no such curve, though single readings can be large or run the other way.
# Test: qHTS assay to identify small molecule antagonists of the peroxisome proliferator-activated receptor delta (PPARd) signaling pathway - cell viability counter screen (AID 743213); further: nearly all actives have a fitted effect of over 50% in size
# Conditions: PPARd-bla HEK293H viability, CellTiter-Glo luminescence, 17 h; series mostly up to 62 µM; viability change, negative = cytotoxic: at the top concentration
# Description: U.S. Tox21 Program National Center for Advancing Translational Sciences [NCATS] NIH Chemical Genomics Center [NCGC] U.S. Environmental Protection Agency [EPA] National Institutes of Environmental Health Sciences [NIEHS] National Toxicology Program [NTP] U.S. Food and Drug Administration [FDA] Tox21 Assay Overview: The peroxisome proliferator-activated receptors (PPARs) are lipid-activated transcription factors of the nuclear receptor superfamily with three distinct subtypes namely PPAR alpha, PPAR delta (PPARd) and PPAR gamma. All these subtypes heterodimerizes with Retinoid X receptor (RXR) and have different physiological functions. […] To identify the compounds that inhibit PPAR-delta signaling, GeneBLAzer PPAR delta UAS-bla HEK293H cell line (Invitrogen, Carlsbad, CA, USA) containing a beta-lactamase reporter gene under the control of an Upstream Activator Sequence (UAS) was used to screen the Tox21 compound library. The cytotoxicity of the Tox21 compound library against the PPARd-bla cell line was tested in parallel by measuring the cell viability using CellTiter-Glo assay (Promega, Madison, WI) in the same wells.
# Tox21 Assay Protocol Summary: PPARd-bla cells were dispensed at 3000 cells/5uL/well in 1536-well black wall/clear bottom plates using a Multidrop Combi (Thermo Fisher Scientific, Waltham, MA) dispenser. After the assay plates were incubated at 37 C and 5% CO2 for 5 h, 23 nL of compounds dissolved in DMSO, positive controls or DMSO only was transferred to the assay plate by a Pintool station (Kalypsys, San Diego, CA), followed by addition of 1ul L165041 (300 nM, final concentration in the wells). The assay plates were incubated at 37 C for 17 h, and then 1 uL of LiveBLAzerTM B/G FRET substrate was added using a Bioraptr Flying Reagent Dispenser (FRD) workstation (Beckman Coulter, Indianapolis, IN, USA). The assay plates were incubated at room temperature for 2 h and fluorescence intensity was measured by an Envision plate reader (PerkinElmer, Shelton, CT). For cell viability readout that measures cytotoxicity, 3 ul/well of CellTiter-Glo reagent was added into the assay plates using a Bioraptr FRD. After 30 min incubation at room temperature, the luminescence intensity in the plates was measured using a ViewLux plate reader (PerkinElmer).
# On the % scale 0 is the no-effect control and ±100 the full control effect; potency means the concentration at half of the fitted maximal effect.
SMILES,"viability change, negative = cytotoxic",Potency
C#CCN(C)CCCOc1ccc(Cl)cc1Cl,13.8%,
O=[N+]([O-])c1ccc2[nH]ncc2c1,0.588%,
COc1cccc(N(C)C(=S)Oc2ccc3c(c2)CCCC3)n1,-5.04%,
CCCCCCCCCCCCCCOS(=O)(=O)O,,43.6 µM (active)
O[C@@H](COc1cccc2ncccc12)CN1CCN(C2c3ccccc3[C@@H]3[C@H](c4ccccc42)C3(F)F)CC1 (stereo not given in full),,23.7 µM (active)
CCC(C)(C)CC,,51.3 µM (active)
COC(C)OC,9.68%,
COc1cc2c(cc1OC)C(C(C(=O)N(CCc1ccc(OC)c(OC)c1OC)CCc1ccc(OC)c(OC)c1OC)c1ccccc1)=NCC2 (stereo not given),-17.6%,
COc1cc2nc(Cl)nc(N)c2cc1OC,-5.4%,
CC(=O)c1ccc2c(c1)N(CCCN(C)C)c1ccccc1S2,-5.5%,
CC1OC(=O)C(C)OC1=O (stereo not given),4.15%,
Nc1ncn([C@H]2C[C@H](O)[C@@H](CO)O2)c(=O)n1,-6.81%,
C[C@@H]1C[C@H]2O[C@@]3(O[C@@H]2C(C)(C)O)[C@H](O)[C@@]2(C)[C@@H]4CC[C@H]5C(C)(C)[C@@H](O[C@@H]6OC[C@@H](O)[C@H](O)[C@H]6O)CC[C@@]56C[C@@]46CC[C@]2(C)[C@@H]13,-8.49%,
CN(Cc1ccc(C(C)(C)C)cc1)Cc1cccc2ccccc12,,23.7 µM (active)
CCCCOC(=O)CCCCCCCC(=O)OCCCC,4.89%,
O=C(O)CC(=O)C(=O)O,1.5% [at 80.4 µM],
CCCn1cnc2c1c(=O)n(CCCCC(C)=O)c(=O)n2C,-14.9%,
COC(=O)c1ccc(I)cc1S(=O)(=O)NC(=O)Nc1nc(C)nc(OC)n1,-1.62%,
CN(C)CCN(Cc1ccccc1)c1ccccn1,-18%,
Cc1ncc(CO)c(C=O)c1O,-22.2%,

SMILES,"viability change, negative = cytotoxic",Potency
COc1cc2nc(N(C)CCCNC(=O)C3CCCO3)nc(N)c2cc1OC (stereo not given),-1.51%,
Nc1ccc([N+](=O)[O-])c(C(F)(F)F)c1,-2.06%,
CC[N+](C)(CC)CCOC(=O)C(O)(c1ccccc1)C1CCCCC1 (stereo not given),-13%,
O=C1CCCCCCCCCCCC(=O)OCCO1,5.28%,
C[N+]1(CC2COC(c3ccccc3)(C3CCCCC3)O2)CCCCC1 (stereo not given),-1.58%,
CCOC(=O)Cc1cccc2ccccc12,-0.104%,
CC/C=C\CCOC(=O)CC,15.9%,
C=CCOC(=O)CCC1CCCCC1,26.4%,
CCC(=O)O[C@]1(C(=O)CCl)[C@@H](C)C[C@H]2[C@@H]3CCC4=CC(=O)C=C[C@]4(C)[C@@]3(F)[C@@H](O)C[C@@]21C,17%,
C/C(=C(\CCOP(=O)(O)O)SC(=O)c1ccccc1)N(C=O)Cc1cnc(C)nc1N,1.06% [at 6.26 µM],
NCC(=O)O,1.79% [at 28.9 µM],
CCOC(=O)C(F)(F)F,1.73%,
COc1ccc(C(=O)N2CCN(CC(=O)N3CCOCC3)CC2)cc1,0.724%,
CC(C)(C)Cl,12.3% [at 80.4 µM],
CCNc1cc(O)ccc1C,-8.28%,
CC1=CCCC(C)(C)C12CCC(C)O2 (stereo not given),13.1%,
CC(COCCO)OCCO (stereo not given),-11.8%,
NC(N)=NCCC[C@H](N)C(=O)O,2.08% [at 6.26 µM],
CC(C)(COC(=O)c1ccccc1)COC(=O)c1ccccc1,0.0633%,
CCOc1ccc(O)cc1,-18.9%,
